About 7,900 targets were measured; listed, in parts, are those with a hit and a random draw of the rest. About 0.6% of all pairs of compound and target were hits.
What was measured:
Experiment in all cases: log2 fold change, soluble protein after heating vs DMSO (PISA); higher = thermal stabilisation; K562 cells, 10 uM, 30 min; active = over 0.2 and 3.5 SD of the protein, either way, in both replicates (recomputed)
[1] = compound: CC[C@@H]1C(=O)N(C)c2cnc(Nc3ccc(C(=O)NC4CCN(C)CC4)cc3OC)nc2N1C1CCCC1
Method in brief: (§1)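 Soluble protein was quantified by TMTpro 16plex LC-MS/MS after channel sums were equalised. It was obtained as the supernatant after 21,000xg for 90 min from pooled aliquots of K562 cells (2×10^6 cells/mL, 10 μM compound, 30 min) heated for 3 min across 48°C-58°C and extracted in PBS with 0.5% NP-40 at 4°C. Thermal stability values are relative to control samples and come from duplicates. They are given as log2 fold changes.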

volasertib = compound: CC[C@@H]1C(=O)N(C)c2cnc(Nc3ccc(C(=O)N[C@H]4CC[C@H](N5CCN(CC6CC6)CC5)CC4)cc3OC)nc2N1C(C)C [volasertib]
Method in brief: as §1

[2] = compound: CC[C@H](C)N1C=C(C2=C(C=C(C=C21)C3=CN=C(C=C3)N4CCNCC4)C(=O)NCC5=C(C=C(NC5=O)C)C)C
Method in brief: as §1

epoxomicin = compound: CC[C@H](C)[C@@H](C(=O)N[C@@H]([C@@H](C)O)C(=O)N[C@@H](CC(C)C)C(=O)[C@]1(CO1)C)NC(=O)[C@H]([C@@H](C)CC)N(C)C(=O)C [epoxomicin]
Method in brief: as §1

[3] = compound: CCn1c(C(=O)N(C2CC2)C2CC2)cc2c3c(ncn3C)c(Nc3cc(C)n(C)n3)nc21
Method in brief: as §1

[4] = compound: CCn1cc(-c2ccnc3[nH]c(-c4cccc(CN(C)C)c4)cc23)c(-c2ccc(NC(=O)N(C)C)cc2)n1
Method in brief: as §1

[5] = compound: CN(C)CC(=O)Nc1ccc2[nH]c(=O)c3ccccc3c2c1
Method in brief: as §1

rosiglitazone = compound: CN(CCOC1=CC=C(C=C1)C[C@H]2C(=O)NC(=O)S2)C3=CC=CC=N3 (racemic) [rosiglitazone]
Method in brief: as §1

[6] = compound: CN1C2=C(C3=C1C(=O)N(N=C3)CC4=CC(=CC=C4)N)SC(=C2)S(=O)C
Method in brief: as §1

[7] = compound: CN1CCC(CNc2ccc3ncc(-c4cccc(OC(F)(F)F)c4)n3n2)CC1
Method in brief: as §1

saracatinib = compound: CN1CCN(CCOc2cc(OC3CCOCC3)c3c(Nc4c(Cl)ccc5c4OCO5)ncnc3c2)CC1 [saracatinib]
Method in brief: as §1

sotrastaurin = compound: CN1CCN(c2nc(C3=C(c4c[nH]c5ccccc45)C(=O)NC3=O)c3ccccc3n2)CC1 [sotrastaurin]
Method in brief: as §1

alvocidib = compound: CN1CC[C@H](c2c(O)cc(O)c3c(=O)cc(-c4ccccc4Cl)oc23)[C@H](O)C1 [alvocidib]
Method in brief: as §1

Tubastatin A = compound: CN1CCc2c(c3ccccc3n2Cc2ccc(C(=O)NO)cc2)C1 [Tubastatin A]
Method in brief: as §1

[8] = compound: CNC(=O)C1=CC=CC=C1NC2=NC(=NC=C2Cl)NC3=C(C=C(C=C3)N4CCOCC4)OC
Method in brief: as §1

defactinib = compound: CNC(=O)c1ccc(Nc2ncc(C(F)(F)F)c(NCc3nccnc3N(C)S(C)(=O)=O)n2)cc1 [defactinib]
Method in brief: as §1

rucaparib = compound: CNCc1ccc(-c2[nH]c3cc(F)cc4c3c2CCNC4=O)cc1 [rucaparib]
Method in brief: as §1

[9] = compound: CNc1nc(-c2ccc3c(N)n[nH]c3c2)cc(N2C[C@@H](C(=O)NC3CCCCC3)CC[C@H]2C)n1
Method in brief: as §1

encorafenib = compound: COC(=O)N[C@@H](C)CNc1nccc(-c2cn(C(C)C)nc2-c2cc(Cl)cc(NS(C)(=O)=O)c2F)n1 [encorafenib]
Method in brief: as §1

[10] = compound: COC(=O)[C@H](CCSC)NC(=O)C1=C(C=C(C=C1)NC[C@H](CS)N)C2=CC=CC=C2
Method in brief: as §1

Measured: log2 fold change

PRKAR2B (UniProt P31323)
Chain of UniProt P31323 (P31323 whole entry, looked up): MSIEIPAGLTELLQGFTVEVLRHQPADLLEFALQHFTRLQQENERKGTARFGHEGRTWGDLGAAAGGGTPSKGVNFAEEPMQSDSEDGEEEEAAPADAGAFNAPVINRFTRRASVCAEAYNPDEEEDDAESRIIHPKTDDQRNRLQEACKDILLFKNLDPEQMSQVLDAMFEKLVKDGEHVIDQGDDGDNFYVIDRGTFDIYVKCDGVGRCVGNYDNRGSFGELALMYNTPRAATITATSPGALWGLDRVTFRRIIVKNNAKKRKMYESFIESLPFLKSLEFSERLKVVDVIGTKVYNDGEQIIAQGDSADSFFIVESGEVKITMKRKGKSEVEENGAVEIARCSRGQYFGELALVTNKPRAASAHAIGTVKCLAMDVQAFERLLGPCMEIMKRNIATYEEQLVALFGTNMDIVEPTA
active: [7] -0.495 | sotrastaurin -0.486
inactive: [1] -0.037 | volasertib 0.053 | [2] 0.056 | epoxomicin 0.025 | [3] -0.023 | [4] -0.023 | [5] -0.008 | rosiglitazone 0.051 | [6] 0.005 | saracatinib -0.024 | alvocidib -0.053 | Tubastatin A 0.02 | [8] -0.168 | defactinib -0.191 | rucaparib 0.086 | [9] 0.014 | encorafenib 0.069 | [10] -0.004

PSMB6 (UniProt P28072)
Chain of UniProt P28072 (P28072 whole entry, looked up): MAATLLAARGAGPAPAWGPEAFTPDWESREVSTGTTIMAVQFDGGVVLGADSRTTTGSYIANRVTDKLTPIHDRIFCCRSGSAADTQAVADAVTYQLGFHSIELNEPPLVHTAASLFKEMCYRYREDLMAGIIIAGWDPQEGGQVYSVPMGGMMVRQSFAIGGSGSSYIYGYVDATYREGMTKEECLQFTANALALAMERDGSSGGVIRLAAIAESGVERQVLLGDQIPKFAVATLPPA
active: epoxomicin -0.241
inactive: [1] 0.029 | volasertib 0.195 | [2] -0.055 | [3] 0.013 | [4] 0.259 | [5] -0.019 | rosiglitazone -0.027 | [6] 0.053 | [7] 0.03 | saracatinib -0.027 | sotrastaurin -0.017 | alvocidib 0.115 | Tubastatin A 0.019 | [8] -0.022 | defactinib 0.089 | rucaparib -0.043 | [9] 0.011 | encorafenib 0.03 | [10] 0.017

PSMD11 (UniProt O00231)
Chain of UniProt O00231 (O00231 whole entry, looked up): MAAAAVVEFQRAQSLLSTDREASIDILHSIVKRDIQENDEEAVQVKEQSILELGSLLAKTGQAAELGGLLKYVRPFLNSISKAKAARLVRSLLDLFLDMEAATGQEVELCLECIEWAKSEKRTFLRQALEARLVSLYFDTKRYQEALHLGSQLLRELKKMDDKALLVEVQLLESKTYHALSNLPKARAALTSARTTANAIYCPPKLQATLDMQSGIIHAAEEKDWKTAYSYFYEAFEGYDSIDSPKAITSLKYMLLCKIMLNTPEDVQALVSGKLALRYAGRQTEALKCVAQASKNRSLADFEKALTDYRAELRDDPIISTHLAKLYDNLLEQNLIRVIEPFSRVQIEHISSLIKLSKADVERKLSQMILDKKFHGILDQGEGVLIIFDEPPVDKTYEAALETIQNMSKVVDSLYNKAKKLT
inactive: [1] 0.011 | volasertib 0.187 | [2] 0.036 | epoxomicin -0.262 | [3] -0.016 | [4] 0 | [5] 0 | rosiglitazone -0.016 | [6] 0.018 | [7] 0.053 | saracatinib -0.065 | sotrastaurin -0.051 | alvocidib 0.051 | Tubastatin A 0.077 | [8] 0.013 | defactinib 0.059 | rucaparib 0.039 | [9] 0.041 | encorafenib 0.042 | [10] -0.05

PRKCA (UniProt P17252)
inactive: [1] 0.073 | volasertib -0.179 | [2] 0.025 | epoxomicin -0.018 | [3] -0.029 | [4] 0 | [5] 0.017 | rosiglitazone 0.032 | [6] -0.15 | [7] -0.29 | saracatinib -0.174 | alvocidib -0.017 | Tubastatin A 0.018 | [8] 0.026 | defactinib -0.006 | rucaparib 0.039 | [9] 0.308 | encorafenib -0.038 | [10] 0.005
active: sotrastaurin -0.502

PDSS2 (UniProt Q86YH6)
inactive: [1] 0.021 | volasertib 0.016 | [2] 0.12 | epoxomicin 0.024 | [3] 0.048 | [4] -0.069 | [5] 0.05 | rosiglitazone 0.055 | [6] 0.02 | [7] 0.018 | saracatinib 0.159 | sotrastaurin 0.218 | alvocidib -0.053 | Tubastatin A -0.013 | [8] -0.019 | defactinib -0.076 | rucaparib 0.07 | [9] -0.025 | encorafenib -0.154 | [10] -0.042

PDE12 (UniProt Q6L8Q7)
Chain of UniProt Q6L8Q7 (Q6L8Q7 whole entry, looked up): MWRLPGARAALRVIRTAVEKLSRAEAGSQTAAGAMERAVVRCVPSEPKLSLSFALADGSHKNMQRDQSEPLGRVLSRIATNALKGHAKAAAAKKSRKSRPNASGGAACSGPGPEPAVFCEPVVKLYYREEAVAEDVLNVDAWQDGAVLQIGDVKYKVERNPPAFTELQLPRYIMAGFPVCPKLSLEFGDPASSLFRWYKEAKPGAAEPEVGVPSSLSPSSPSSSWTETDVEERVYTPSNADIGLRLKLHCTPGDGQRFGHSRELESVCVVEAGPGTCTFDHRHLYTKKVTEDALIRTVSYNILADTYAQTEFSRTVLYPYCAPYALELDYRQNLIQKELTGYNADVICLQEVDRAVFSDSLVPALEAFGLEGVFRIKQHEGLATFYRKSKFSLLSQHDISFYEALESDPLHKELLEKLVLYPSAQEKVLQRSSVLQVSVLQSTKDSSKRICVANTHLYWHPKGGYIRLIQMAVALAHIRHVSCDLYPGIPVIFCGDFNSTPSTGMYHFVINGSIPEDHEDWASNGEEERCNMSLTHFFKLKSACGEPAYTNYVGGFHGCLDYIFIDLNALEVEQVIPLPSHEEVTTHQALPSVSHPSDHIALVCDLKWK
inactive: [1] -0.035 | volasertib -0.056 | [2] -0.008 | epoxomicin 0.04 | [3] 0.003 | [4] -0.038 | [5] 0.026 | rosiglitazone 0.028 | [6] -0.078 | [7] -0.014 | saracatinib 0.014 | sotrastaurin 0.018 | alvocidib -0.098 | Tubastatin A 0.01 | [8] 0.028 | defactinib -0.04 | rucaparib -0.005 | [9] 0.023 | encorafenib -0.019 | [10] 0.007

PDE4DIP isoform 4 (UniProt Q5VU43)
Chain of UniProt Q5VU43 (Q5VU43 whole entry, looked up): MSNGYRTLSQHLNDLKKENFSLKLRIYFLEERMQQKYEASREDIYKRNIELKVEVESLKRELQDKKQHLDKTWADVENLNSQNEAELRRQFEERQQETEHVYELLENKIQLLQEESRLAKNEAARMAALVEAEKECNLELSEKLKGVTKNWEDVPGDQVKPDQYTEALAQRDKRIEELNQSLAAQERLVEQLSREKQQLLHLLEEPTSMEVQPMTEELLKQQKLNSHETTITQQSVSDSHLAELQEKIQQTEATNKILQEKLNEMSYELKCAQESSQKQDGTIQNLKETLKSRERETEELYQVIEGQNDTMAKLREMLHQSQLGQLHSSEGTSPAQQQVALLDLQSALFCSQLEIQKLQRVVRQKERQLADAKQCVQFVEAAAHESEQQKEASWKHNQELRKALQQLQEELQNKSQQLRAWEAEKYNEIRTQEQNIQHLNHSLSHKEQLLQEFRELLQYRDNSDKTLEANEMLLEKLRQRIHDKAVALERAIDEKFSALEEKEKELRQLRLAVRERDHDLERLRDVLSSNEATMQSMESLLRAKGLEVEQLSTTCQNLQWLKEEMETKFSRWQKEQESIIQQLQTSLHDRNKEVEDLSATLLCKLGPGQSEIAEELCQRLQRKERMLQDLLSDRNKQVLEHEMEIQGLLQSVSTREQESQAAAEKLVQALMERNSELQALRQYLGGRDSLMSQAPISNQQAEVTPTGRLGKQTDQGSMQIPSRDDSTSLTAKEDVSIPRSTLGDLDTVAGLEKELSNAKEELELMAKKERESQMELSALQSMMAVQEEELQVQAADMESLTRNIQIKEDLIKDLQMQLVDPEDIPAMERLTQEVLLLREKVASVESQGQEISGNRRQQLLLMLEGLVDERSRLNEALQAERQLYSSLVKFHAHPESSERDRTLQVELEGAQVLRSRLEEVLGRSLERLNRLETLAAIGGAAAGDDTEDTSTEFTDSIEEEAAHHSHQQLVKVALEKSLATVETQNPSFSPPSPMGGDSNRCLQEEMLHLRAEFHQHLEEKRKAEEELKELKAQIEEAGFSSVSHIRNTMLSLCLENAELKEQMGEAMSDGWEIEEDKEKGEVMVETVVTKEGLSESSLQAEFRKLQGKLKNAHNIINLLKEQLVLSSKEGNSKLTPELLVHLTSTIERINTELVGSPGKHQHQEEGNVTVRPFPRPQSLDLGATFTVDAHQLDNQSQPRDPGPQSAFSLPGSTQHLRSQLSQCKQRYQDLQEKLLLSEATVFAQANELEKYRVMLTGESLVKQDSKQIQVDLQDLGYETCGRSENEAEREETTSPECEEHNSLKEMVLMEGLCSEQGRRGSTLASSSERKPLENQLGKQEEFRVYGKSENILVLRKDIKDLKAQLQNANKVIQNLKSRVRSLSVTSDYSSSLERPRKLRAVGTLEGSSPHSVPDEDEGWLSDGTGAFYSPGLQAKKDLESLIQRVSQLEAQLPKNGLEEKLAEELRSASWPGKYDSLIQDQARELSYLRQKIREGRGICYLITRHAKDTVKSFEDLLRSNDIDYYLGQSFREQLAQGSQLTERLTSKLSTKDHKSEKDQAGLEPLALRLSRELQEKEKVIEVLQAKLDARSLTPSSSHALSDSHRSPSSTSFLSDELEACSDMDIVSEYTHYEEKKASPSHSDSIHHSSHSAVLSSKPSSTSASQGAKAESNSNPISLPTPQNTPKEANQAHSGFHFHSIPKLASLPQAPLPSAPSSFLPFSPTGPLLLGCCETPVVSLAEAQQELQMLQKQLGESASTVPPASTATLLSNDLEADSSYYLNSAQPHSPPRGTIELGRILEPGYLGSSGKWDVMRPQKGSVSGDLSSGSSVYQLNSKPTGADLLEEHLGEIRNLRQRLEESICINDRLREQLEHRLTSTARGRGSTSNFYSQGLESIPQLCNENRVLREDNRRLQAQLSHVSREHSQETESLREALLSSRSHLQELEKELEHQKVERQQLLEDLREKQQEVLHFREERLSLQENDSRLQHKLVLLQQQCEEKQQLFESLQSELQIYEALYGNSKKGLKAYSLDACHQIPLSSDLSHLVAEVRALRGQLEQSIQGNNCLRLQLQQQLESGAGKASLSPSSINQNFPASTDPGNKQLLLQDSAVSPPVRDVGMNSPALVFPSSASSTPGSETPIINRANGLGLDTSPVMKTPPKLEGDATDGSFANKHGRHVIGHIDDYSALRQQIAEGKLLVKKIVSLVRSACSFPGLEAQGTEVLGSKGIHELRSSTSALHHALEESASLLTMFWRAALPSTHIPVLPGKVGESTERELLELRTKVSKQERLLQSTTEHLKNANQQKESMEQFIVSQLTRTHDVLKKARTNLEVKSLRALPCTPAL
inactive: [1] 0.013 | volasertib 0.005 | [2] -0.071 | epoxomicin -0.012 | [3] -0.004 | [4] -0.009 | [5] -0.035 | rosiglitazone 0.003 | [6] -0.046 | [7] 0.006 | saracatinib -0.028 | sotrastaurin -0.064 | alvocidib 0.017 | Tubastatin A 0.064 | [8] -0.065 | defactinib 0.021 | rucaparib -0.057 | [9] 0.007 | encorafenib -0.015 | [10] 0.035

PRKAA1 isoform 2 (UniProt Q13131)
inactive: [1] -0.035 | volasertib -0.154 | [2] 0.04 | epoxomicin 0.017 | [3] -0.026 | [4] -0.052 | [5] -0.007 | rosiglitazone 0.016 | [6] 0.001 | saracatinib 0.027 | sotrastaurin 0.033 | alvocidib -0.032 | Tubastatin A -0.015 | [8] -0.19 | defactinib -0.048 | rucaparib -0.006 | [9] -0.047 | encorafenib 0.02 | [10] -0.004
active: [7] -0.254

Reference: the supplement of paper PMC10849652
